# Compounds with a hit are over-represented: about 27% of the library has one in this group of screens.
# CYP2C19 act: human CYP2C19 activators, primary screen, biochemical, luminescence; recombinant CYP2C19, luciferin-H EGE luminescence; active compounds read high; 0 = fully inhibited enzyme, 1 = untreated enzyme; AID 1025, 2008; activation factor at 5 µM; 96,000 tested, under 10 active; Cytochrome P450 2C19 (Homo sapiens), P33261;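 active = activation factor of at least 2 at 5 µM in the primary screen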
# Target sequence (P33261 whole entry, looked up): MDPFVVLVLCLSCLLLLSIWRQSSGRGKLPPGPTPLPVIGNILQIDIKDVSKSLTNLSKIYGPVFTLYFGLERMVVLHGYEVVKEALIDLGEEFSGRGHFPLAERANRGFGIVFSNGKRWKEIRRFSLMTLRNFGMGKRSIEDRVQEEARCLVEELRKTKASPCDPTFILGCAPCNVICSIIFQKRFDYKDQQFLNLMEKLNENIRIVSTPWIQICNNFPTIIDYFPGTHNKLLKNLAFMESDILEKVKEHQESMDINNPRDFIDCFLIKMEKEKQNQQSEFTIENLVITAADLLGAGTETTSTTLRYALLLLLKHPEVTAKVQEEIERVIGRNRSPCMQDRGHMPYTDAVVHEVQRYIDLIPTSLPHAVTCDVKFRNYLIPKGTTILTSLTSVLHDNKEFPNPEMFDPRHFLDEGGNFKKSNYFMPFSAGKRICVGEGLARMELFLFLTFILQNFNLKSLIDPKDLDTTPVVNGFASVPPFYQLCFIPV
# CYP2C9 inhib: blockers of cytochrome P450 2C9 activity – biochemical, luminescence, ADME assay, primary screen | inhibition, % at 5 µM | 20% of 96,000 active | P11712 | CYP2C9 Supersomes, luciferin-H conversion | AID 777, 2007;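 active = blocking of liver enzyme CYP2C9 beyond about 50% at 5 µM, limit read from the data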
# sEH inhibitor: soluble epoxide hydrolase inhibitors, primary screen, biochemical, human sEH; 0.34% of 91,000 active; Bifunctional epoxide hydrolase 2 (Homo sapiens), P34913; recombinant human sEH enzymatic activity assay; inhibition, % at 2 µM; in the data active = inhibition above about 80%
# CYP2C9 act: human CYP2C9 activators, primary screen, biochemical, luminescence; Cytochrome P450 2C9 (Homo sapiens), P11712; recombinant CYP2C9, luciferin-H conversion; active compounds read high; factor 1 = untreated enzyme, 0 = blocked; activation factor at 5 µM; 1.4% of 96,000 active; AID 1024, 2008;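 active = activation factor of 2 or more for CYP2C9 at a 5 µM dose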
# sEH activator: soluble epoxide hydrolase activators, primary screen, biochemical, human sEH. purified human sEH enzymatic activity, activator screen. activation, % at 2 µM. 0.04% of 91,000 active. AID 717, 2007; in the data active = activation above about 37%
# CYP2C19 inhib: blockers of cytochrome P450 2C19 activity – biochemical, luminescence, ADME assay, primary screen; P33261; CYP2C19 Supersomes, luciferin-H EGE luminescence, 30 min; inhibition, % at 5 µM; 21% of 96,000 active; AID 778, 2007;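 active = CYP2C19 inhibition above a set limit at 5 µM in the primary screen, cut at about 50% in these data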
# Numbers stand for hits; . = inactive; / = no result shown.
SMILES,CYP2C19 act,CYP2C9 inhib,sEH inhibitor,CYP2C9 act,sEH activator,CYP2C19 inhib
O=C(COC(=O)c1ccncc1)Nc1cccc(Cl)c1,.,87.4,.,.,.,77.5
O=C(COc1ccccc1Br)N1CCN(c2ccccc2)CC1,.,.,.,.,.,95
O=C(O)C1CC(O)CN1C(=O)c1ccco1 (stereo not given),.,.,.,.,.,.
O=C(c1ccccc1)N1CCN(CC#CC2(O)CCCCC2)CC1,.,.,/,.,/,.
O=C(COc1ccc(CO)cc1Cl)Nc1ccc(F)cc1,.,.,.,.,.,58
Cc1ccc(N(CC(=O)Nc2ccccc2C(=O)N2CCOCC2)S(C)(=O)=O)cc1,/,/,.,/,.,/
O=c1[nH]c2ccccc2n1Cc1ccccc1,.,.,.,.,.,.
Cc1ccc(OC(=O)c2ccc(S(=O)(=O)N(C)C)cc2)c(-n2nc3ccccc3n2)c1,.,.,.,.,.,.
COC(=O)c1sccc1-n1cccc1C(=O)C(=O)N1CC(C)OC(C)C1 (stereo not given),.,.,.,.,.,.
Cc1cc(C(F)F)n2nc(C(=O)Nc3ccc(S(=O)(=O)N4CCCCCC4)cc3)nc2n1,/,/,.,/,.,/
Cc1onc(-c2ccccc2)c1C(=O)n1nnc2ccccc21,.,56,.,.,.,.
CC(Sc1nnc(CNc2cccc3ccccc23)n1-c1ccccc1)C(=O)N/N=C/c1ccco1 (stereo not given),.,.,.,.,.,.
COc1cc(/C=N/NC(=O)c2c(-c3ccccc3)noc2C)ccc1O,.,76.7,.,.,.,52.5
CC(C)C1CC(c2csc(N)n2)CCO1 (stereo not given),.,.,.,.,.,.
C=CCn1c(SCC(=O)Nc2cc(C)on2)nc2sc3c(c2c1=O)CCCC3,.,.,.,.,.,.
Nn1c(SCc2csc(-c3ccccc3)n2)nnc1-c1cccs1,.,.,.,.,.,.
CCCS(=O)(=O)N1CCCC(C(=O)NCCN2CCC(Cc3ccccc3)CC2)C1 (stereo not given),.,65,.,.,.,.
COc1ccc(CN(C(=O)CSc2nnc(-c3c[nH]c4ccccc34)o2)c2ccc(F)cc2)cc1OC,/,/,.,/,.,/
O=C(Nc1ccccc1N1CCCCC1)c1ccc(N2C(=O)c3ccccc3C2=O)cc1,.,54.6,.,.,.,.
COC(=O)c1cc(Br)c(=O)n(-c2ccccc2F)c1,.,.,.,.,.,51
CCOC(=O)C1CCCc2c1[nH]c1c(C(N)=O)cccc21 (stereo not given),.,53.1,.,.,.,.
COc1ccc(-c2ccc(SCC(=O)Nc3cc(C)on3)nn2)cc1OC,.,.,.,.,.,.
CNC(=O)CCn1nc(-c2ccccc2)c2ccccc2c1=O,.,.,.,.,.,.
Cc1cc(C)cc(NS(=O)(=O)c2ccc(NC(=S)NC(=O)c3ccc(Br)o3)cc2)c1,.,74,.,.,.,.
COc1cc(C)nc(OCCNC(=O)COc2ccc(Cl)cc2Cl)n1,.,63,.,.,.,73
SMILES,CYP2C19 act,CYP2C9 inhib,sEH inhibitor,CYP2C9 act,sEH activator,CYP2C19 inhib
Cc1cc2ncn(C(=O)c3c(-c4ccccc4)noc3C)c2cc1C,.,58,.,.,.,.
COc1ccc(S(=O)(=O)NCCC(C)C)cc1OC,.,.,.,3.4,.,95.8
Nc1cccc(Cl)c1N1CCOCC1,.,.,.,.,.,.
CCCN1C2=NS(=O)(=O)CCN2c2ccccc21,.,.,.,.,.,.
CCOC(=O)Cn1c(=O)oc2cc(S(=O)(=O)NCCC(C)C)ccc21,.,80.2,.,.,.,.
CC1Cc2ccccc2N1C(=O)CSc1nnnn1Cc1ccccc1 (stereo not given),.,83.8,/,.,/,90.3
c1ccc(COc2ccc(CNCc3cccs3)cc2)cc1,.,.,.,.,.,54.4
COC(=O)c1ccc(N2C(=O)c3ccc(OC)c(OC)c3C2=O)cc1,.,.,.,.,.,.
FC(F)Oc1ccc(NC(=S)NCc2ccccc2)cc1Cl,.,.,.,2.2,.,50.0
CC1(C)Cc2ccccc2-c2nnc(SCC(=O)N3CCN(c4ccccc4)CC3)n21,.,62,.,.,.,80
COC(=O)c1cc(NC(=O)c2ccccc2)c(=O)oc1C/C=N\OCc1ccc(Cl)cc1Cl,.,.,.,.,.,.
Cc1ccc2cc(C(c3nnnn3C3CCCC3)N(Cc3cccnc3)Cc3ccco3)c(=O)[nH]c2c1 (stereo not given),.,74,/,.,/,92
O=C(CSc1cccc2cccnc12)OCC(=O)c1ccccc1,.,.,.,2.6,.,.
COc1ccccc1-c1nc(-c2ccccn2)no1,.,.,.,.,.,79
O=C(CCSCCC(=O)NCCN1CCOCC1)NCCN1CCOCC1,.,84.0,.,.,.,.
CN(CC(=O)N1CC=C(c2ccccc2)CC1)S(=O)(=O)c1cnc[nH]1,.,99,.,.,.,95
CCN(CC(N)=O)S(=O)(=O)c1ccc(Br)cc1,.,.,.,.,.,.
O=C1c2ccccc2S(=O)(=O)N1Cc1cc(=O)n2ccsc2n1,.,.,.,.,.,.
Cc1ccc(S(=O)(=O)N2CCN(C(=O)CCC(=O)N3CCc4ccccc43)CC2)cc1,.,.,/,.,/,.
COc1ccc(C(=O)CN2C(=O)NC(C)(c3ccccc3)C2=O)cc1OC (stereo not given),.,.,.,.,.,.
Cc1sc2nc(CN(Cc3cccs3)C(=O)C3CC3)[nH]c(=O)c2c1C,.,88.4,.,.,.,97.4
CCCC(=O)NNC(=O)Nc1ccccc1,.,.,.,.,.,.
Fc1ccc(C2CC(c3ccccc3)n3ncnc3N2)cc1 (stereo not given),.,.,.,.,.,88
CC(=O)N1CCC(N(CCCOC(C)C)C(=O)Nc2ccc(Cl)cc2)CC1,/,/,.,/,.,/
O=C(Nc1ccccc1C(=O)OCn1nnc2ccccc2c1=O)c1ccco1,.,.,.,.,.,.
Cc1ccc(N(C)C(=O)N2CCN(S(=O)(=O)c3ccc(C)c(C)c3)CC2)cc1,.,77.7,.,.,.,98.2
CC1(C)Cc2ccccc2C(NNC(=O)c2ccncc2)=N1,.,.,.,.,.,.
COC(=O)[C@H](Cc1ccccc1)NC(=O)Nc1ccc(C)cc1,.,.,.,.,.,66

# Bioassay records as filed in PubChem.
